Compounds without any hit were thinned out: in the full panel of roughly 83,000, 20% have a hit.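 48-hour exposure, single concentration, 96-well plates; percent growth endpoint where 0 means no net growth. Active: below 10.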 Unmarked numbers belong to inactive results. Active and inactive are the calls of the source.

The text below walks through data of PubChem BioAssay (NCI).

What all share (assay): NCI-60 one-dose screen, 48 h (100 = growth as untreated, 0 = no growth, -100 = all killed)
The subject of one experiment is SK-MEL-2 melanoma. Particulars: 10 µM unless noted.
In the next experiment the test system is EKVX NSCLC. Particulars: 10 µM unless noted.
The test system of a further experiment is SN12C renal. The settings on record: 10 µM unless noted.
A further experiment deals with UO-31 renal. The settings on record: 10 µM unless noted.
For another experiment, the system named is TK-10 renal. Particulars: 10 µM unless noted.
Another experiment deals with ACHN renal. The settings on record: 10 µM unless noted.
The next experiment has as its system CAKI-1 renal. The settings on record: 10 µM unless noted.
Another experiment relates to A498 renal. Particulars: 10 µM unless noted.
The next experiment concerns CCRF-CEM leukemia. The settings on record: 10 µM unless noted.
The next experiment concerns MOLT-4 leukemia. Particulars: 10 µM unless noted.
In another experiment the test system is SR leukemia. Particulars: 10 µM unless noted.
The test system of another experiment is RPMI-8226 leukemia. The settings on record: 10 µM unless noted.
Another experiment relates to OVCAR-8 ovarian. The settings on record: 10 µM unless noted.
A further experiment relates to OVCAR-5 ovarian. Particulars: 10 µM unless noted.
Another experiment deals with OVCAR-4 ovarian. The settings on record: 10 µM unless noted.
The test system of a further experiment is SK-OV-3 ovarian. The settings on record: 10 µM unless noted.
Another experiment deals with OVCAR-3 ovarian. The settings on record: 10 µM unless noted.
Another experiment concerns HS 578T breast. The settings on record: 10 µM.
For a further experiment, the system named is NCI/ADR-RES ovarian. The settings on record: 10 µM unless noted.
The test system of a further experiment is IGROV1 ovarian. Particulars: 10 µM unless noted.

For `CNCc1ccccc1CN(CC(=O)Nc1ccc2c(c1)CC1(C2)C(=O)Nc2ncccc21)C(=O)C(C)(C)C` (stereo unspecified), the growth was 104% in the experiment on SK-MEL-2 melanoma; 100% in the experiment with EKVX NSCLC; 103% in the experiment on SN12C renal; 88.1% with UO-31 renal; 103% in the experiment on TK-10 renal; 107% in the experiment on ACHN renal. For the same compound, the growth is 91.6% with CAKI-1 renal; 122% in the experiment with A498 renal; 116% with CCRF-CEM leukemia; 103% in the experiment with MOLT-4 leukemia; 110% with SR leukemia; 106% in the experiment on RPMI-8226 leukemia. Further, the growth in the experiment with OVCAR-8 ovarian was 98.9%; in the experiment with OVCAR-5 ovarian it was 109%; in the experiment with OVCAR-4 ovarian it was 104%; in the experiment on SK-OV-3 ovarian, 108%; in the experiment on OVCAR-3 ovarian it was 114%; in the experiment with HS 578T breast it was 95.9%. Also, in the experiment with NCI/ADR-RES ovarian, the growth is 108%.
For `CCCCNCC(O)c1cc2c(Cl)cc(Cl)cc2c2cc(C(F)(F)F)ccc12` (stereo unspecified), the growth in the experiment on SK-MEL-2 melanoma was -65.4% (active); in the experiment with EKVX NSCLC it was -59.1% (active); with SN12C renal it was -82.2% (active); in the experiment with UO-31 renal, -81.2% (active); with TK-10 renal it was -88.2% (active); in the experiment with ACHN renal, -78.7% (active). Moreover, the growth in the experiment with CAKI-1 renal is -65.1% (active); in the experiment with A498 renal, -19.7% (active); with CCRF-CEM leukemia, -49.6% (active); with MOLT-4 leukemia, -54.8% (active); in the experiment with SR leukemia, -68% (active); with RPMI-8226 leukemia it was -38.8% (active). The growth in the experiment with OVCAR-8 ovarian is -56% (active); in the experiment with OVCAR-5 ovarian, -81.2% (active); in the experiment with OVCAR-4 ovarian, -89.7% (active); in the experiment on IGROV1 ovarian, -65.2% (active); in the experiment on OVCAR-3 ovarian it was -91.1% (active); in the experiment on HS 578T breast it was -51.6% (active). Further, the growth in the experiment on NCI/ADR-RES ovarian was -64% (active).
As for `COc1ccccc1/C=N\NC(=S)Nc1ccc(F)cc1`, the growth in the experiment with SK-MEL-2 melanoma was 81%; with EKVX NSCLC, 75.7%; with SN12C renal, 81.1%; in the experiment on UO-31 renal it was 62.2%; in the experiment on TK-10 renal it was 97.5%; in the experiment on ACHN renal it was 87.5%. Besides, the growth was 88.5% in the experiment with CAKI-1 renal; 67% with A498 renal; 89.2% with CCRF-CEM leukemia; 57.3% in the experiment with MOLT-4 leukemia; 28.6% in the experiment on SR leukemia; 79.8% in the experiment on RPMI-8226 leukemia. Moreover, the growth in the experiment on OVCAR-8 ovarian was 78.7%; with OVCAR-5 ovarian it was 94.1%; with SK-OV-3 ovarian, 89.2%; in the experiment with IGROV1 ovarian it was 72.1%; in the experiment on OVCAR-3 ovarian, 69.7%; in the experiment with HS 578T breast, 70.3%. In addition, in the experiment with NCI/ADR-RES ovarian, the growth was 38.4%.
Turning to `C#CCNC(=S)N/N=C(\C)c1ccccn1`, the growth is 74.3% in the experiment with SK-MEL-2 melanoma; 22.1% in the experiment with EKVX NSCLC; 13.4% in the experiment with SN12C renal; -13.9% (active) with UO-31 renal; 50.9% in the experiment on TK-10 renal; 15.7% in the experiment with ACHN renal. Moreover, the growth with CAKI-1 renal is -13.6% (active); with A498 renal, 16.7%; in the experiment with CCRF-CEM leukemia, 13.4%; in the experiment with MOLT-4 leukemia, 3.54% (active); in the experiment with SR leukemia it was 3.06% (active); in the experiment with RPMI-8226 leukemia, 12.9%. Further, the growth with OVCAR-8 ovarian was 12.4%; in the experiment with OVCAR-5 ovarian, 35.1%; with OVCAR-4 ovarian, 29.1%; in the experiment on IGROV1 ovarian, 5.45% (active); with OVCAR-3 ovarian, 16.6%; in the experiment on NCI/ADR-RES ovarian it was 8.45% (active).
`NC(=Nc1ccccc1)SCCCSC(N)=Nc1ccccc1`: the growth with SK-MEL-2 melanoma is 90.8%; with EKVX NSCLC, 78.8%; in the experiment with SN12C renal, 89.3%; with UO-31 renal, 42.1%; with TK-10 renal, 101%; in the experiment on ACHN renal, 81.5%. Further, the growth in the experiment with CAKI-1 renal is 76.4%; in the experiment with A498 renal it was 80.2%; in the experiment on CCRF-CEM leukemia, 79.3%; in the experiment with MOLT-4 leukemia, 90.8%; in the experiment on SR leukemia, 94.6%; with RPMI-8226 leukemia it was 73.4%. In addition, the growth is 86.4% in the experiment with OVCAR-8 ovarian; 86.4% with OVCAR-5 ovarian; 76.8% in the experiment on OVCAR-4 ovarian; 97.3% in the experiment on SK-OV-3 ovarian; 80.1% with IGROV1 ovarian; 89% with HS 578T breast. Besides, the growth with NCI/ADR-RES ovarian is 85.5%.
With `COc1cccc2nc(Nc3cccc(NC(=O)c4ccc(N5CCN(C)CC5)c(C(F)(F)F)c4)c3)ccc12`, the growth in the experiment on SK-MEL-2 melanoma was 77.4%; with EKVX NSCLC it was 66.7%; in the experiment with SN12C renal, 45.7%; in the experiment on UO-31 renal, 22.1%; in the experiment on TK-10 renal, 51.1%; with ACHN renal it was 26.8%. Further, the growth was 24.8% in the experiment with CAKI-1 renal; 64.4% in the experiment with A498 renal; 12.5% in the experiment on CCRF-CEM leukemia; -16.6% (active) in the experiment on MOLT-4 leukemia; -7.69% (active) in the experiment with SR leukemia; 7.17% (active) with RPMI-8226 leukemia. Also, the growth with OVCAR-8 ovarian is 30.7%; in the experiment with OVCAR-5 ovarian it was 61.5%; in the experiment on OVCAR-4 ovarian, 39.5%; with SK-OV-3 ovarian, 81.7%; in the experiment on OVCAR-3 ovarian it was 29.6%; with HS 578T breast, 32.6%. In addition, the growth in the experiment on NCI/ADR-RES ovarian was 43.9%.
Take `CC1C2CCC(C2)C1COCCOCCO` (stereo unspecified): the growth in the experiment on SK-MEL-2 melanoma was 112%; with EKVX NSCLC, 112%; in the experiment on SN12C renal, 109%; in the experiment on UO-31 renal it was 98.7%; with TK-10 renal it was 109%; with ACHN renal, 106%. Further, the growth with CAKI-1 renal was 105%; with A498 renal, 83.7%; with CCRF-CEM leukemia it was 112%; in the experiment with MOLT-4 leukemia it was 97.6%; in the experiment on SR leukemia it was 105%; in the experiment with RPMI-8226 leukemia it was 108%. The growth was 102% in the experiment on OVCAR-8 ovarian; 107% in the experiment on OVCAR-5 ovarian; 110% with SK-OV-3 ovarian; 113% with IGROV1 ovarian; 112% with OVCAR-3 ovarian; 110% in the experiment with HS 578T breast. The growth in the experiment with NCI/ADR-RES ovarian is 104%.
As for `O=C(c1ccccc1)N(CCCCl)C(=O)N(CCCCl)C(=O)c1ccccc1`, the growth in the experiment on SK-MEL-2 melanoma is 103%; in the experiment with EKVX NSCLC it was 81%; in the experiment on SN12C renal, 94.6%; with UO-31 renal, 73.4%; with TK-10 renal, 96.8%; in the experiment with ACHN renal, 90.9%. Besides, the growth in the experiment on CAKI-1 renal was 74.9%; in the experiment with A498 renal, 79.5%; in the experiment on CCRF-CEM leukemia, 99.7%; in the experiment with MOLT-4 leukemia, 84.4%; in the experiment on SR leukemia it was 101%; in the experiment with RPMI-8226 leukemia, 88.1%. In addition, the growth in the experiment on OVCAR-8 ovarian was 97.2%; in the experiment with OVCAR-5 ovarian it was 87%; with SK-OV-3 ovarian, 84.5%; with IGROV1 ovarian it was 90.7%; in the experiment on OVCAR-3 ovarian, 93.7%; with HS 578T breast, 93.9%. In the experiment with NCI/ADR-RES ovarian, the growth was 91.1%.
